Assay results taken from PubChem BioAssay (Tox21).
Results filed as inconclusive are left out. Active and inactive are the calls of the source. Calls come from the whole dose curve; as a rule, active = well fitted cell-killing curve with a large enough effect in the repeat runs; inconclusive = weak or mixed curves; inactive = flat fitted curve, though single readings scatter.

Experiment: qHTS assay to identify small molecule antagonists of the TGF-beta/Smad signaling pathway - cell viability counter screen (AID 1346824); note: nearly all actives have a fitted effect of over 50% in size
Conditions: SBE-bla HEK293T viability, CellTiter-Glo luminescence; series mostly up to 76.8 µM
From the text: U.S. Tox21 Program National Center for Advancing Translational Sciences [NCATS] NIH Chemical Genomics Center [NCGC] U.S. Environmental Protection Agency [EPA] National Institutes of Environmental Health Sciences [NIEHS] National Toxicology Program [NTP] U.S. Food and Drug Administration [FDA] Tox21 Assay Overview: Transforming growth factor beta (TGF-beta) superfamily consists of a large number of structurally related dimeric proteins that act as hormones or local mediators in regulating a wide range of biological functions. This superfamily includes TGF-betas themselves, the bone morphogenetic proteins (BMPs) and the activins. These ligands induce oligomerization of serine/threonine receptor kinases and phosphorylate the cytoplasmic signaling molecules of Smad protein family. CellSensor SBE-bla HEK 293T cell line (Life Technologies, Carlsbad, CA), responsive to TGF-beta was used to screen Tox21 10K compound library for identification of agonists/antagonists of the Smad signaling pathway. This cell line contains a beta-lactamase reporter gene under control of the Smad binding element (SBE) stably integrated into HEK 293T cells. Also cytotoxicity of the compounds was tested in parallel by measuring the cell viability using CellTiter-Glo assay system in the same wells.
Tox21 Assay Protocol Summary: SBE-bla HEK 293T cells were dispensed at 4,000/well in 5 uL of assay medium into black wall/clear-bottom 1536-well plates using a Multidrop Combi (ThermoFisher Scientific, Waltham, MA) dispenser. After the assay plates were incubated at 37 C and 5% CO2 for an overnight, 23 nL of compounds dissolved in DMSO, positive controls or DMSO only was transferred to the assay plate by a Pintool station (Kalypsys, San Diego, CA). Compound transfer was followed by the addition of 1 uL of 0.25 ng/mL TGF-beta1 or assay buffer using two separate tips of Flying Reagent Dispenser (FRD, Aurora Discovery, San Diego, CA). The assay plates were incubated at 37 C and 5% CO2 for 5 hr. One uL of LiveBLAzer B/G FRET substrate (Life Technologies) was added using a Flying Reagent Dispenser (FRD, Aurora Discovery, San Diego, CA) and the plates were incubated at room temperature for 2 hr. Fluorescence intensity (405 nm excitation, 460 nm and 530 nm emissions) was measured using an Envision plate reader (PerkinElmer, Shelton, CT). For cytotoxicity read, 4 uL of CellTiter-Glo reagent (Promega Corporation, Madison, WI) was added to each well of the assay plates using FRD. After 30 min incubation at room temperature, the luminescence intensity was measured using ViewLux plate reader (PerkinElmer).
% is set by controls: 0 for no effect and ±100 for the full control effect.

Compound	outcome	viability change, negative = cytotoxic
O=C(O)P(=O)(O)O	inactive	
Cc1ccc(S(=O)(=O)NC(=O)NN2CC3CCCC3C2)cc1 (stereo not given)	inactive	
C=CC(=O)CC	inactive	
CC[C@@]1(c2ccccc2)NC(=O)N(C)C1=O	inactive	
COc1cc(OC)cc(OC)c1	inactive	
CC(=O)Nc1ccc(S(=O)(=O)Nc2cc(C)on2)cc1	inactive	
O=C(O)Cc1c(Cl)ccc(Cl)c1Cl	inactive	
CC(=O)Nc1ccc(OCCOCCOc2ccc(NC(C)=O)cc2)cc1	inactive	
CCC(C)c1nccnc1OC (stereo not given)	inactive	
N#Cc1cc(NC(=O)C(=O)O)c(Cl)c(NC(=O)C(=O)O)c1	inactive	
Cc1cc(=O)oc2cc(O[C@@H]3SC[C@@H](O)[C@H](O)[C@H]3O)ccc12	inactive	
CC(=O)c1c(C)cc(C(C)(C)C)cc1C	inactive	
NNC(=O)CCCCC(=O)NN	inactive	
CC(C)(O)c1ccc(C(C)(C)O)cc1	inactive	
C/C=C(\C)C(=O)OC/C=C(\C)CCC=C(C)C	inactive	
N=C(N)S(=O)O	inactive	
CN(C)c1cc(NC(=O)CNC(C)(C)C)c(O)c2c1C[C@H]1C[C@H]3[C@H](N(C)C)C(=O)C(C(N)=O)=C(O)[C@@]3(O)C(=O)C1=C2O	inactive	
CC(C)(C)OC(=O)c1ccccc1C(=O)O	inactive	
CC(C)(C)C(=O)NCCCC(=O)O	inactive	
COc1cnc(NS(=O)(=O)c2ccc(N)cc2)nc1	inactive	

Compound	outcome	viability change, negative = cytotoxic
CCCC(=O)OC	inactive	
CC(=O)O[C@@H]1CC2C3CCc4cc(OC(=O)c5ccccc5)ccc4C3CCC2(C)[C@H]1OC(C)=O (stereo not given in full)	inactive	
COC(=O)c1c(C)cc(O)c(C)c1O	inactive	
Cc1ccccc1OCC(=O)O	inactive	
c1cc2ccc3ccc4ccc5cccc6c(c1)c2c3c4c56		5.15% [at 2.72 µM] (inactive)
CC/C=C\CCCCCCCCCCOC(C)=O	inactive	
CCCCCCCCCCCCCCCC/C=C/C1CC(=O)OC1=O (stereo not given)	inactive	
CN1CCN(C(=O)C2CCCCC2)CC1	inactive	
COCCCOc1cc(C[C@@H](C[C@H](N)[C@@H](O)C[C@H](C(=O)NCC(C)(C)C(N)=O)C(C)C)C(C)C)ccc1OC	inactive	
CC(=O)/C=C/C=C1/C2CCC(C2)C1(C)C (stereo not given)	inactive	
CCCCCCCCS(=O)(=O)O	inactive	
CC(=O)Oc1ccc(C(C)=O)cc1	inactive	
C=CCn1cc[n+](C)c1	inactive	
CCC(C)(C)C	inactive	
CC(C)C[P+](C)(CC(C)C)CC(C)C	inactive	
CCCCC(O)/C=C(C)/C=C/C=C/C(=O)N1CCCC1=O (stereo not given)	inactive	
N#Cc1ccccc1C#N	inactive	
O=C1Nc2ccccc2C1=O	inactive	
CN(C)CCc1c[nH]c2ccc(CS(=O)(=O)N3CCCC3)cc12	inactive	
CCCc1ncc(C(=O)O)s1	inactive	
